Potency data for 24 compounds are collected here from PubChem BioAssay (NCATS).

Records with an inconclusive call do not appear. Activity calls are given as the source filed them. The call rests on the fitted dose curve; in most records, active means well fitted curve in the direction sought with a large enough effect; inconclusive means small, poorly fitted or top-dose-only effect, or another doubt; inactive means no such curve, though single readings can be large; an effect the other way counts as inactive or inconclusive.

Test [1] can be described thus: BET inhibitor-based combinations targeting novel dependencies in MECOM-rearranged (r) AML: OCI-AML3 cell line (AID 2202232). Further: nearly all actives have a fitted effect of over 35% in size. The following applies: Potency: OCI-AML3 viability. In outline:
(§1)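 AML cell lines seeded at 500 cells/well, treated with 11-point dose curves for 48 h. Viability by CellTiter-Glo luminescence, normalised to DMSO and empty wells; activity expressed as AUC and per-cell-line Z-transformed AUC.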

Test [2] can be described thus: BET inhibitor-based combinations targeting novel dependencies in MECOM-rearranged (r) AML: MV-4-11 cell line (AID 2202233). Further: nearly all actives have a fitted effect of over 45% in size. In short, it runs like this:
(§2)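 Cells at 500/well were exposed for 48 hr to MIPE v5.0 drugs as 11-point dose curves. Viability was read by CellTiter-Glo luminescence and normalized to DMSO and empty-well controls. Activity was expressed as AUC and per-cell-line Z-AUC.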

The nature of test [3]: BET inhibitor-based combinations targeting novel dependencies in MECOM-rearranged (r) AML: HNT-34 cell line (AID 2202234). Further: nearly all actives have a fitted effect of over 35% in size. In outline:
as §2

The nature of test [4]: BET inhibitor-based combinations targeting novel dependencies in MECOM-rearranged (r) AML: UCSD-AML1 cell line (AID 2202235). Further: nearly all actives have a fitted effect of over 40% in size. In short, it runs like this:
as §2

The nature of test [5]: BET inhibitor-based combinations targeting novel dependencies in MECOM-rearranged (r) AML: AML-191 cell line (AID 2202236; further: nearly all actives have a fitted effect of over 35% in size). In short, it runs like this: as §1
The nature of test [6]: BET inhibitor-based combinations targeting novel dependencies in MECOM-rearranged (r) AML: AML-194 cell line (AID 2202237; further: nearly all actives have a fitted effect of over 40% in size). In short, it runs like this: as §1
Potency means the concentration at half of the fitted maximal effect.

As to `OC1CCC(Oc2cccc3cnc(Nc4ccc5nc[nH]c5c4)nc23)CC1` (stereo not given), the Potency in test [1] is 1.48 µM (active); in test [2], 0.0525 µM (active); in test [3] it was 0.934 µM (active); in test [4], 0.934 µM (active); in test [5], 0.833 µM (active); in test [6] it was 1.32 µM (active).

For the compound `C=CC(=O)N1CCC(C2CCNc3c(C(N)=O)c(-c4ccc(Oc5ccccc5)cc4)nn32)CC1` (stereo not given), the Potency in test [1] was 13.2 µM (active); in test [2], 10.5 µM (active). The Potency result in test [4] was “inactive”.

On to `Cc1c(NC(=O)c2cc(C(N)=O)nc3cc(F)ccc23)c(C(F)(F)F)nn1Cc1ccc(C(C)(C)C)cc1`, for which the Potency in test [1] was 23.5 µM (active). Also, the Potency entry in test [2] and in test [4] was “inactive” in each case.

`Nc1nc2c(c(=O)[nH]1)N1CN(c3ccc(C(=O)N[C@@H](CCC(=O)O)C(=O)O)cc3)CC1CN2` (stereo not given in full): the figures for the Potency in test [1] and in test [3] were 1.66 µM (active) and 9.34 µM (active), respectively.

For `COc1cccc(-c2c(C)n(Cc3c(F)cccc3C(F)(F)F)c(=O)n(C[C@H](NCCCC(=O)O)c3ccccc3)c2=O)c1F`, the Potency in test [1] is 7.42 µM (active). Besides, the Potency result in test [2], in test [4] and in test [6] was “inactive” throughout.

For `COc1cc(C(C)C)c2c(c1)S(=O)(=O)N(COc1cc(=O)n3cccc(OCCN4CCCCC4)c3n1)C2=O`, the Potency in test [1] is 23.5 µM (active); in test [2] it was 23.5 µM (active); in test [3], 20.9 µM (active); in test [5], 29.5 µM (active); in test [6] it was 23.5 µM (active).

In the case of `CC(=O)Nc1ccc(C(=O)NC(C)(C)C)cc1`, the Potency result in test [1], in test [3], in test [4], in test [5] and in test [6] was “inactive” throughout.

`Cn1cc(-c2ccc(-c3cncc(Cl)c3N3CCC4(CCNC4=O)CC3)cc2)cn1`: the Potency in test [1] was 16.6 µM (active); in test [2], 14.8 µM (active). Further, the Potency entry in test [4] is “inactive”.

With `CC[C@@]1(O)C(=O)OCc2c1cc1n(c2=O)Cc2c-1nc1ccccc1c2CCNC(C)C`, the Potency is 0.0047 µM (active) in test [1], 0.0042 µM (active) in test [2], 0.0118 µM (active) in test [5] and 0.0132 µM (active) in test [6].

Regarding `Cc1ccc(NC(=O)c2cccc(C(C)(C)C#N)c2)cc1Nc1ccc2ncn(C)c(=O)c2c1`, the Potency in test [1] is 0.0742 µM (active); in test [3], 0.662 µM (active).

On to `C[C@@H]1Cc2c([nH]c3ccccc23)[C@@H](c2c(F)cc(/C=C/C(=O)O)cc2F)N1CC(C)(C)F`, for which the Potency entry in test [1], in test [2], in test [4], in test [5] and in test [6] was “inactive” in each case.

`CC(C)(O)C1CCC(Nc2ccc3ncc(-c4cccc(C(F)(F)F)c4)n3n2)CC1` (stereo not given): the Potency in test [1] is 11.8 µM (active); in test [2], 3.32 µM (active); in test [4] it was 6.61 µM (active); in test [5] it was 5.9 µM (active).

For `CCc1ccc(N(CC(C)C)S(=O)(=O)c2ccc(OCC3CCOCC3)c(CO)c2)cc1`, the figures for the Potency in test [1] and in test [2] were 14.8 µM (active) and 18.6 µM (active), respectively. Further, the Potency result in test [4] is “inactive”.

Take `Nc1nc(-c2nn(Cc3ccccc3F)c3ncccc23)ncc1C1CC1`: the Potency was 5.9 µM (active) in test [1], 1.18 µM (active) in test [2] and 14.8 µM (active) in test [4].

Turning to `CC(C)Oc1ccc(C(=O)N[C@H](CNC(=O)CN(C)C)Cc2ccc(-c3cn4cccc([C@H](C)O)c4n3)cc2)cc1Cl`, the Potency in test [1] was 0.263 µM (active); in test [2], 0.166 µM (active); in test [4], 0.332 µM (active); in test [5], 0.263 µM (active); in test [6], 0.332 µM (active).

On to `NC(=O)C1=C(O)[C@@]2(O)C(=O)C3=C(O)c4c(O)cccc4C[C@H]3C[C@H]2CC1=O`, for which the Potency in test [1] is 3.72 µM (active); in test [2], 9.34 µM (active); in test [3], 8.33 µM (active); in test [5], 7.42 µM (active); in test [6], 10.5 µM (active).

Turning to `CC(C)n1cc(-c2ccc3c(c2)N(C)CC3)c2c(NS(=O)(=O)c3ccn(C)n3)ccnc21`, the Potency entry in test [1], in test [2], in test [4] and in test [6] was “inactive” throughout.

As to `CO[C@@]12[C@H](COC(N)=O)C3=C(C(=O)C(C)=C(N)C3=O)N1C[C@@H]1N[C@@H]12`, the Potency entry in test [1], in test [3], in test [4], in test [5] and in test [6] was “inactive” in each case.

Turning to `C=C[C@@H]1CN2CCC1C[C@H]2[C@H](O)c1ccnc2ccc(OC)cc12` (stereo not given in full), the Potency in test [1] was 20.9 µM (active); in test [2], 16.6 µM (active). In addition, the Potency entry in test [4], in test [5] and in test [6] was “inactive” in each case.

In the case of `CCN(C(=O)c1c(O)c2c(Cl)cccc2n(C)c1=O)c1ccccc1`, the Potency is 13.2 µM (active) in test [1], 14.8 µM (active) in test [2] and 9.34 µM (active) in test [5].

For the compound `C/C(O)=C(\C#N)C(=O)Nc1ccc(C(F)(F)F)cc1`, the Potency was 9.34 µM (active) in test [1] and 14.8 µM (active) in test [3]. The Potency entry in test [4] is “inactive”.

On to `Nc1ncc(C(=O)NC2CN(C(=O)C3CC3)C2)c2ccc(-c3cccc(F)c3)nc12`, for which the Potency is 7.42 µM (active) in test [1], 10.5 µM (active) in test [2] and 23.5 µM (active) in test [4]. Moreover, in test [6], the Potency result was “inactive”.

As to `CCN(CC)C(=S)SSC(=S)N(CC)CC`, the Potency in test [1] was 0.332 µM (active); in test [2], 0.263 µM (active); in test [5] it was 0.296 µM (active); in test [6], 0.296 µM (active).

For `COc1cc(C(=O)NC(N)=Nc2ccc(C)c(NC(=O)c3ccc(-c4ccccc4)cc3)c2)cc(OC)c1OC`, the Potency in test [1] is 18.6 µM (active); in test [2], 18.6 µM (active); in test [3], 18.6 µM (active); in test [5] it was 18.6 µM (active); in test [6] it was 23.5 µM (active).
